{"source": "PubChem BioAssay AID977611", "origin": "cited, not measured here", "assay": "PubChem AID 977611", "settings": "PDB protein-ligand complexes, literature Kd", "note": "Out of some 3,900 compounds screened, about 3,900 (100%) were called active. Cut-off not given; nearly all actives show Kd up to about 4200 µM. The set was probably picked from earlier hits. The list shows a part of the results. *1 amine or outer side, *2 acyl side, *3 side chain or, on linkers, in order; H or OH if unused. Where a SMILES comes first, the peptide text is derived from it. Non-standard residues stand in square brackets, D forms with d. Square brackets hold non-standard residues; d marks the D form. Residues, ends and D or L forms follow the SMILES beside them. Bridges are numbered along the chain shown (N, C = ends). Peptide text beside a SMILES is read from it. [ ]: non-standard residue; d: D form. * marks the point of attachment. X1 = C[C@@](/C=C/CC=[*:3])(N[*:1])C(=O)[*:2]; Orn(CH(NH2)2) = NC(N)NCCC[C@H](N)C(=O)O; Benzoyl(4-Br) = O=C(c1ccc(Br)cc1)*; Benzoyl(4-F) = O=C(c1ccc(F)cc1)*; S5 = C=CCCC[C@](C)(N)C(=O)O; ΔPro = O=C(O)[C@@H]1C=CCN1"}
{"compound": "CC[C@H](C)[C@H](NC(=O)[C@H](CC(N)=O)NC(=O)[C@H](CCSC)NC(=O)[C@@H](N)CCCNC(N)N)C(=O)N[C@@H](CCC(N)=O)C(=O)N[C@@H](CCSC)C(=O)N[C@@H](CC(C)C)C(=O)N[C@@H](CC(C)C)C(=O)N[C@@H](CCC(=O)O)C(=O)N[C@@H](C)C(=O)N[C@@H](C)C(=O)N[C@@H](CC(=O)O)C(=O)N[C@@H](Cc1ccc(O)cc1)C(=O)N[C@@H](CC(C)C)C(=O)N[C@@H](CCC(=O)O)C(=O)N[C@@H](CCCNC(N)N)C(=O)O", "note": "(H-[Orn(CH(NH2)2)]MNIQMLLEAADYLE[Orn(CH(NH2)2)]-OH)", "values": [{"measurement": "Kd", "setting": "protein: mammalian Sin3A PAH2 domain, PDB entry 1g1e", "result": "0.029 µM (active)"}, {"measurement": "Kd", "setting": "protein: mammalian mSin3A (mSin3A) PAH2 domain, PDB entry 1s5q", "result": "5.2 µM (active)"}]}
{"compound": "H-EDMYRAADEIAKE-OH", "values": [{"measurement": "Kd", "setting": "protein: E3 ubiquitin-protein ligase RNF31 HOIP 5-180, PDB entry 4oyk", "result": "0.18 µM (active)"}]}
{"compound": "CO/N=C(\\C(=O)N[C@@H]1C(=O)N2C(C(=O)O)=C(COC(N)=O)CS[C@H]12)c1ccco1", "values": [{"measurement": "Kd", "setting": "protein: PA4794, PDB entry 4kov", "result": "177 µM (active)"}]}
{"compound": "CO/N=C(\\C(=O)N[C@@H]1C(=O)N2C(C(=O)O)=C(COC(C)=O)CS[C@H]12)c1csc(N)n1", "values": [{"measurement": "Kd", "setting": "protein: PA4794, PDB entry 4kot", "result": "3.5 µM (active)"}]}
{"compound": "Cc1oc2ccc(NS(=O)(=O)c3ccc(Cl)cc3)cc2c1C(=O)O", "values": [{"measurement": "Kd", "setting": "protein: Non-structural protein 5, PDB entry 3vws", "result": "225 µM (active)"}]}
{"compound": "CC[C@H](C)[C@H](NC(=O)[C@H](CCCCNC(=O)c1ccc(F)cc1)NC(=O)[C@H](CO)NC(=O)[C@@H](NC(=O)[C@@H]1CCCN1C(=O)[C@@H](N)Cc1c[nH]c2ccccc12)[C@@H](C)O)C(=O)O", "note": "(H-WPTSK(Benzoyl(4-F))I-OH)", "values": [{"measurement": "Kd", "setting": "protein: Golgi-associated PDZ and coiled-coil motif-containing protein CAL PDZ (CALP) domain, PDB entry 4nms", "result": "11.4 µM (active)"}]}
{"compound": "CC[C@H](C)[C@H](NC(=O)[C@H](CCCCNC(=O)c1ccc(Br)cc1)NC(=O)[C@H](CO)NC(=O)[C@@H](NC(=O)[C@@H]1CCCN1C(=O)[C@@H](N)Cc1c[nH]c2ccccc12)[C@@H](C)O)C(=O)O", "note": "(H-WPTSK(Benzoyl(4-Br))I-OH)", "values": [{"measurement": "Kd", "setting": "protein: Golgi-associated PDZ and coiled-coil motif-containing protein CAL PDZ (CALP) domain, PDB entry 4nmv", "result": "11.1 µM (active)"}]}
{"compound": "H-WPK(Ac)SII-OH", "values": [{"measurement": "Kd", "setting": "protein: Golgi-associated PDZ and coiled-coil motif-containing protein CAL PDZ (CALP) domain, PDB entry 4nmp", "result": "91.9 µM (active)"}]}
{"compound": "CN1CC/C=C/CCCCCCC(=O)Cc2c(Cl)c(O)cc(O)c2C1=O", "values": [{"measurement": "Kd", "setting": "protein: Hsp90 N-terminal domain, PDB entry 4ce1", "result": "41.8 µM (active)"}]}
{"compound": "CN1CCC/C=C\\CCCC(=O)Cc2c(Cl)c(O)cc(O)c2C1=O", "values": [{"measurement": "Kd", "setting": "protein: Hsp90 N-terminal domain, PDB entry 4ce3", "result": "110 µM (active)"}]}
{"compound": "CN1CC/C=C/CCCCCC(=O)Cc2c(Cl)c(O)cc(O)c2C1=O", "values": [{"measurement": "Kd", "setting": "protein: Hsp90 N-terminal domain, PDB entry 4ce2", "result": "144 µM (active)"}]}
{"compound": "O=c1cc(-c2ccc(O)cc2)oc2ccccc12", "values": [{"measurement": "Kd", "setting": "protein: Tankyrase-2, PDB entry 4kzq", "result": "0.788 µM (active)"}]}
{"compound": "CC(C)C[C@H](NC(=O)[C@@H]1CCCN1C(=O)[C@H](CO)NC(=O)[C@H](Cc1ccc(O)cc1)NC(=O)[C@@H](NC(=O)[C@H](Cc1c[nH]c2ccccc12)NC(=O)[C@H](CO)NC(=O)[C@H](CCCNC(N)N)NC(=O)[C@H](CCC(=O)O)NC(=O)[C@H](CC(=O)O)NC(=O)[C@@H](NC(=O)[C@@H]1C=CCN1C(=O)[C@H](Cc1ccccc1)NC(=O)[C@@H](N)Cc1ccc(O)cc1)[C@@H](C)O)C(C)C)C(=O)N[C@@H](Cc1c[nH]cn1)C(=O)O", "note": "(H-YF[ΔPro]TDE[Orn(CH(NH2)2)]SWVYSPLH-OH)", "values": [{"measurement": "Kd", "setting": "protein: clathrin adaptor AP-2 complex subunit beta-1, PDB entry 3h1z", "result": "22 µM (active)"}]}
{"compound": "CC[C@H](C)[C@H](NC(=O)[C@@H]1CCCN1C(=O)CNC(=O)[C@H](CC(N)=O)NC(=O)[C@@H]1CCCN1C(=O)[C@H](CO)NC(=O)[C@H](Cc1ccccc1)NC(=O)[C@H](CC(C)C)NC(=O)[C@H](Cc1ccc(O)cc1)NC(=O)[C@@H](N)CC(N)=O)C(=O)N[C@@H](C)C(=O)N[C@@H](CCCNC(N)N)C(=O)N[C@@H](C)C(=O)N[C@@H](Cc1c[nH]c2ccccc12)C(=O)O", "note": "(H-NYLFSPNGPIA[Orn(CH(NH2)2)]AW-OH)", "values": [{"measurement": "Kd", "setting": "protein: Ephrin type-B receptor 4, PDB entry 2bba", "result": "0.07 µM (active)"}]}
{"compound": "CC[C@H](C)[C@H](N)C(=O)N[C@H](C(=O)NCC(=O)NCC(=O)N[C@@H](Cc1ccc(O)cc1)C(=O)N1CCC[C@H]1C(=O)N[C@@H](Cc1c[nH]c2ccccc12)C(=O)N[C@@H](Cc1c[nH]c2ccccc12)C(=O)N[C@@H](CCSC)C(=O)O)C(C)C", "note": "(H-IVGGYPWWM-OH)", "values": [{"measurement": "Kd", "setting": "protein: Hepatocyte growth factor HGF-Beta V495, PDB entry 4o3t", "result": "43 µM (active)"}]}
{"compound": "CC(C)C[C@H](NC(=O)[C@H](Cc1ccc(O)cc1)NC(=O)[C@H](CO)NC(=O)CNC(=O)[C@H](Cc1ccc(O)cc1)NC(=O)[C@@H]1CCCN1C(=O)[C@H](Cc1ccc(O)cc1)NC(=O)[C@H](Cc1c[nH]c2ccccc12)NC(=O)[C@@H](NC(=O)[C@@H](N)CCCNC(N)N)C(C)C)C(=O)N[C@H](C(=O)N[C@@H](C)C(=O)N[C@@H](CO)C(=O)NCC(=O)N[C@@H](CO)C(=O)O)[C@@H](C)O", "note": "(H-[Orn(CH(NH2)2)]VWYPYGSYLTASGS-OH)", "values": [{"measurement": "Kd", "setting": "protein: Concanavalin A(ConA), PDB entry 1jyc", "result": "46 µM (active)"}]}
{"compound": "CC[C@H](C)[C@H](NC(=O)[C@@H]1CCCN1C(=O)CNC(=O)[C@H](C)N)C(=O)N[C@@H](CO)C(=O)N[C@@H](CC(C)C)C(=O)N[C@@H](CC(N)=O)C(=O)N[C@@H](Cc1c[nH]c2ccccc12)C(=O)N[C@@H](Cc1ccccc1)C(=O)N[C@@H](CCC(=O)O)C(=O)N[C@@H](CCC(=O)O)C(=O)N[C@@H](CC(C)C)C(=O)N[C@@H](CO)C(=O)N[C@@H](C)C=O", "note": "(H-AGPISLNWFEELSA-aldehyde)", "values": [{"measurement": "Kd", "setting": "protein: Partner and localizer of BRCA2, PDB entry 3eu7", "result": "0.66 µM (active)"}]}
{"compound": "CC[C@H](C)[C@@H]1NC(=O)[C@@](C)(NC(=O)[C@H](CCC(N)=O)NC(=O)[C@@H]2CCCN2C(=O)[C@H](Cc2c[nH]c3ccccc23)NC(=O)[C@@H](N)CCCNC(N)N)CCC/C=C\\C/C=C/[C@@](C)(C(=O)N[C@@H](Cc2c[nH]cn2)C(=O)N[C@H](C(=O)N[C@@H](CCCNC(N)N)C(=O)N[C@@H](CCCNC(N)N)C(=O)N[C@H](C(=O)N[C@@H](Cc2c[nH]c3ccccc23)C(=O)O)C(C)C)C(C)C)NC(=O)[C@H](CC(=O)O)NC(=O)[C@H](CC(C)C)NC1=O", "note": "(H-[Orn(CH(NH2)2)]WPQ[S5]ILD[X1]HV[Orn(CH(NH2)2)][Orn(CH(NH2)2)]VW-OH; staple (Z) 5-9)", "values": [{"measurement": "Kd", "setting": "protein: Catenin beta-1, PDB entry 4djs", "result": "0.013 µM (active)"}]}
